What follows are sequences tested against NGDN (assay: pooled miR-30 sensor sort-seq; sequence = guide strand). Settings: shRNA.
Also: reference of the scale not given here.

Sequence	sensor-assay potency score (higher = more potent)
TAATGTACTGGAACCAAGCGTG	-0.00853
TGTCACTGCAGTCTTGATCAGC	-0.949
TTTCTGTAGGATAGGCACCAGC	-1.35
TTCTAGACGCTTCTTCTCCCGC	-0.831
TTTCTCTCGCTTACTGACGCTC	-0.845
TTTTCTTCCGACCTTTCTGAGG	-1.13
TTGCTCATCATATTGCTGGGAT	0.439
TTGCTCGTTTTCGCCGTCCTTT	-1.03
ATATTTCTTAGACACTCCCTTC	-0.888
TTCGCCGTCCTTTCTCTCGCTT	-0.269
TACAGCCATCACTTGCTCCTGG	-0.0207
TAGGATTCTGATCCTCATCAAG	-1.32

These sequences were tested against NHP2 in the same assay as above. Settings: shRNA.

Sequence	sensor-assay potency score (higher = more potent)
TTTCTGAACCTCTTTCACCCCG	0.283
TTCTGCTTCACCGCTTTCTTGA	-0.609
TTCACCGCTTTCTTGATGCATT	-0.959
TTGACCAGCAGCTCCTGGTAGG	-0.886
TAGACATAGGGCAAATTTCGGT	-0.754
TGCATTTGTAGAGCTTCCGCGT	-0.805
TTTCTTGATGCATTTGTAGAGC	-0.635
TCTGCTTCTGCTTCACCGCTTT	0.228
TTCTGAACCTCTTTCACCCCGC	-0.0214
TTGACCATTATCACACAGGTGG	-0.273
TAGAGCTTCCGCGTGAGGCGGC	-0.484
TTTGTAGAGCTTCCGCGTGAGG	-1.63

These sequences were tested against NKIRAS2 in the same assay as above. Settings: shRNA.

Sequence	sensor-assay potency score (higher = more potent)
TTTGTCAATCTCCTTCTTGAGC	-1.29
TATAATAGGAACTCAGACCCAA	-0.0468
TCTCGATCATCTCCGAACCCAC	-1.49
TTGCCAAGGACCACGATGGTGA	-0.541
TGCGTCTCGATCATCTCCGAAC	-1.51
TTGAGCAGCTCCACACGCTGAA	-0.404
TTGCGTCATCTTGCTGGCCAAG	-1.52
TTATTGTGTCCAACCAATGCAT	-0.509
TGTAAGTCACACTTGTTGCCAA	0.157
AAAGACTCTCTGCTATCTGTGC	-0.545
TATTGTGTCCAACCAATGCATC	-1.63
TTGTTCTTCCGGCTGAGGGGGA	-0.774

These sequences were tested against NKPD1 in the same assay as above. Settings: shRNA.

Sequence	sensor-assay potency score (higher = more potent)
TCGCACATGAAACCCAGCTGGC	-0.962
TAGATCTCCAGGAAGCACAGGA	0.323
TTACGAACAGGTGCTTGCCCAC	-0.968
TTGAGCAGGCTGCCGCTCGGGC	-0.937

Source: the OligoGym collection
